Bioassay records: PubChem BioAssay, National Center for Advancing Translational Sciences (NCATS)
Hits are enriched below; roughly 2.9% of the tested compounds scored in any of these assays.
B2AR arrestin – agonists driving beta-arrestin recruitment to human beta2-adrenergic receptor. P07550. beta-arrestin recruitment to beta2AR, cell-based reporter. Potency, µM (top dose mostly 46.1 µM), for inactives: at the highest dose activation, actives largely listed as activators. actives 0.02% (n = 330,000);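 further: potency means the concentration at half of the fitted maximal effect; 0% = DMSO controls and full agonism = EC100 isoproterenol or metaproterenol; nearly all actives have a fitted effect of over 65% in size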
Target sequence (P07550 whole entry, looked up): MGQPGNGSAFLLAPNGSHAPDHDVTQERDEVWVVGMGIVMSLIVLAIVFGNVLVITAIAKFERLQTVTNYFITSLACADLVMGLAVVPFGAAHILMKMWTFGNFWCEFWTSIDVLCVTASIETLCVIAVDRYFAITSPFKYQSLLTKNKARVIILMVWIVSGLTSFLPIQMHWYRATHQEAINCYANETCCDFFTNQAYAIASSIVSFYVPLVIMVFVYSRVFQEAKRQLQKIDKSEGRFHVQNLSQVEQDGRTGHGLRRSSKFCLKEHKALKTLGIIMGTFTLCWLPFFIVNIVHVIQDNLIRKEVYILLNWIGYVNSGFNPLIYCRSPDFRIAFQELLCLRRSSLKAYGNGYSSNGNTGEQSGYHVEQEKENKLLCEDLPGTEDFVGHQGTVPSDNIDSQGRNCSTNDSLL
a7 integrin act – activates integrin-mediated alleviation for muscular dystrophy; Potency, µM (top dose mostly 38.3 µM), for inactives: top-dose activation, actives largely listed as activators; actives 0.064% (n = 350,000); AID 624291; alpha7betagal myoblasts, beta-gal FDG fluorescence, 48 h;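 further: potency means the concentration at half of the fitted maximal effect; 100% = response of the positive control SU9516; nearly all actives have a fitted effect of over 60% in size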
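alpha7betagal+/- myoblasts (passage 13, 250/well) treated 48 h at 37C with compounds at 1:260 dilution of DMSO stock. Lysed, then beta-galactosidase activity read as FDG fluorescence (ex 480/em 540) after 30 min, with pre-read for autofluorescence.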
mIDH1 inhibitor – human IDH1 R132H inhibition; O75874; IDH1-R132H enzyme, NADPH consumption, diaphorase/resazurin fluorescence; Potency, µM (doses to about 76.6 µM), for the others: at the highest dose activity change, negative = inhibition, actives largely listed as inhibitors; actives 0.093% (n = 390,000); further: potency means the concentration at half of the fitted maximal effect; on the % scale 0 is the no-effect control and ±100 the full control effect; nearly all actives have a fitted effect of over 65% in size
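IDH1-R132H (0.5 ug/mL) preincubated 30 min with compound, then NADPH (0.016 mM) and alpha-KG (2 mM) added; 80 min at RT, pH 7.5. Remaining NADPH coupled via diaphorase/resazurin to fluorescence (540/590 nm); concentration-response curves normalized to no-enzyme control.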
DRD3 agonist – activates the human D3 dopamine receptor | D3R DiscoveRx beta-arrestin cells, luminescence, 90 min | actives 0.58% (n = 410,000) | P35462 | max activation, %; in the data active means max activation above about 30%; further: 0% is about no effect
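Agonist-mode cell screen: cells plated at 1500/well and incubated overnight at 37 °C, then exposed to library compounds for 90 min at 37 °C. Detection reagent was added for 30–60 min at room temperature, and luminescence was read.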
D3 antag – D3 dopamine receptor (human) antagonism; P35462; D3R cells, DiscoveRx beta-arrestin luminescence, antagonist mode; hits give low values; max response, negative = inhibition, %; actives 2.5% (n = 360,000); in the data active means max response below about -50%; inconclusive means no clear call, values can overlap the other calls; further: on the % scale 0 is the no-effect control and ±100 the full control effect
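Cells expressing the human receptor were seeded at 1500 cells/well, incubated overnight at 37 degrees C in 5% CO2, then exposed to library compounds with dopamine controls for 90 minutes at 37 degrees C before luminescent detection.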
Starred values were filed as active, the others as inactive; ? = inconclusive; . = no result given; [ ] = another dose, or the depositor's remark. Unless noted, the call rests on the fitted dose curve; in most records, active means well fitted curve in the direction sought with a large enough effect; inconclusive means small, poorly fitted or top-dose-only effect, or another doubt; inactive means no such curve, though single readings can be large; an effect the other way counts as inactive or inconclusive.

SMILES	B2AR arrestin	a7 integrin act	mIDH1 inhibitor	DRD3 agonist	D3 antag
O=C(Oc1cccc(C(=S)N2CCOCC2)c1)c1ccc([N+](=O)[O-])cc1[N+](=O)[O-]	0.1%	0.0%	3.2%	-16.9	-50.8*
O=C(CSc1ccccc1)Nc1ccc(N2CCN(c3ccccc3)CC2)c(F)c1	0.2%	-15.9%	-1.5%	-1.0	-26.3
CCN1CCc2c(sc(-n3cccc3)c2C(C)NC(=O)Nc2ccc(C(=O)OC)cc2)C1 (configuration not stated)	.	.	9.1%	-25.5	.
COc1ccc(Br)cc1S(=O)(=O)N(CC(=O)N1CCOCC1)c1ccccc1	-0.3%	-5.1%	2.0%	-6.6	-119.5*
O=C(c1cc(C(=O)c2ccco2)cc(C(=O)c2ccco2)c1)c1ccco1	0.7%	1.8%	9.1%	5.3	9.3
CC1CCC(N2CCN(S(=O)(=O)Cc3ccccc3)CC2)CC1 (configuration not stated)	-0.1%	0.0%	1.7%	0.6	4.2
COc1ccc(OC)c(NC(=O)Cn2ccc3ccccc3c2=O)c1	.	.	-4.5%	-4.0	.
O=C(NC(c1ccccc1)c1cnccn1)C1CCN(CCCOc2ccccc2)CC1 (configuration not stated)	.	.	.	-22.2	0.7
Brc1ccccc1OCCCCN1CCCCC1	-4.0%	-13.2%	0.6%	-16.1	-96.6*
CCOC(=O)c1c(-c2ccccc2)c2cc(OC)ccc2n1CCCN(C)C	0.0%	-61.6%	-7.0%	-21.4	-72.1*
COCOc1ccc(/C=C/C(=O)c2c(OCOC)cc(OCOC)c(CC=C(C)C)c2O)cc1OCOC	.	-7.2%	-1.6%	42.3*	105.4
CCOc1ccc(S(=O)(=O)N(CC(=O)Nc2cccnc2)c2ccccc2)cc1	.	.	12.2%	-4.2	.
COc1ccc(C(NC(=O)C2CCN(CCCOc3ccccc3)CC2)c2cccs2)cc1 (configuration not stated)	.	.	.	-11.6	-74.8*
CN1CCN(Cc2ccc(-c3ccc(Cl)cc3)o2)CC1	-1.0%	-8.9%[7.66 µM]	11.7%	-19.0	-71.2*
O=C(Nc1ccc(Cl)c(Cl)c1)N1CCC(c2ccccc2)C1 (configuration not stated)	.	.	0.0%	-7.3	.
CC1CCN(CC(=O)NNC(=O)c2cccc(Br)c2)CC1	-0.4%	-19.6%	0.0%	-34.0	-50.0*
COc1cc2c(cc1NC(=O)Cc1ccc(C)cc1)oc1ccccc12	-0.2%	1.12µM*	1.2%	-3.5	8.8
OC(COc1c(Cl)cc(Cl)cc1Cl)CN1CCCCC1 (configuration not stated)	0.4%	-31.7%	-4.4%	-22.4	-63.0*
CCCNC(=O)C1(C)CCCN(Cc2ccc3c(c2)OCO3)C1 (configuration not stated)	.	.	.	-11.3	-54.9*
COC(=O)Cn1c(CCS(=O)(=O)c2ccc(C)cc2)nc2ccccc21	0.0%	3.0%	0.0%	-0.2	-101.0*
O=C(CSc1nc2ccccc2[nH]1)N1CCN(c2ccccc2)CC1	-0.4%	11.3%	2.3%	2.6	13.5
COc1cccc(CNC(=O)CCc2cn(Cc3ccccc3Cl)c3ccccc23)c1	.	.	-25.9%	3.5	.
CC(O)c1cccc(-c2ccc(CN3C[C@]4(CO)O[C@@H](CO)C[C@@H]4S3(=O)=O)cc2)c1 (some centres not stated)	-0.5%	8.2%	-0.9%	44.6*	3.1
CCOC(=O)N1CCN(C(=O)COC(=O)c2ccc(N(C)C)cc2)CC1	-0.1%	-0.9%	7.3%	3.1	-24.7
CC(C)(C)NC(=O)COC(=O)c1ccccc1NC(=O)c1ccco1	0.3%	1.7%	17.2%	-0.7	0.8
SMILES	B2AR arrestin	a7 integrin act	mIDH1 inhibitor	DRD3 agonist	D3 antag
Nn1c(SCC(=O)Nc2ccccc2F)nc2ccccc2c1=O	-0.2%	23.5%	-0.6%	39.8*	35.4
Fc1ccccc1OCCCCCN1CCCC1	-1.0%	-22.3%	-1.5%	-8.3	1.4
OCCN1CCN(CCOc2cccc(Cl)c2)CC1	-1.0%	-24.0%	2.6%	39.9*	?
CCc1cccc(NC(=O)CN(C)S(=O)(=O)c2cnc[nH]2)c1	0.2%	3.0%	8.9%	4.0	-52.3*
CCOc1cccc(/C=C/c2ccc3cccc(O)c3n2)c1OC	?	-57.2%	2.6%	-24.2	-82.7*
O=C(NCc1ccco1)c1ccc2c(c1)N(Cc1ccc(Cl)cc1)C(=O)c1ccccc1S2=O (configuration not stated)	.	.	12.8%	-12.0	.
COc1cc(C(=O)NC2CC3CCCC(C2)N3Cc2ccccc2)cc(OC)c1OC (configuration not stated)	-0.6%	-27.4%	1.7%	-18.9	-94.7*
O=P(NC1CCCCC1)(c1ccccc1)c1ccccc1	.	8.6%	1.4%	0.0	1.7
